D2 ag-1 – Beta-Arrestin HTS for Positive Allosteric Modulators of the Human D2 Dopamine Receptor: Agonists. AID 624465, 2012. 0.084% of 360,000 active. D(2) dopamine receptor (Homo sapiens), P14416. DiscoveRx PathHunter D2 beta-arrestin, luminescence, 90 min; 100% = 57 uM dopamine signal. activation, % (concentration not given with the values); in the data active = activation above about 40%
Target sequence (P14416 whole entry, looked up): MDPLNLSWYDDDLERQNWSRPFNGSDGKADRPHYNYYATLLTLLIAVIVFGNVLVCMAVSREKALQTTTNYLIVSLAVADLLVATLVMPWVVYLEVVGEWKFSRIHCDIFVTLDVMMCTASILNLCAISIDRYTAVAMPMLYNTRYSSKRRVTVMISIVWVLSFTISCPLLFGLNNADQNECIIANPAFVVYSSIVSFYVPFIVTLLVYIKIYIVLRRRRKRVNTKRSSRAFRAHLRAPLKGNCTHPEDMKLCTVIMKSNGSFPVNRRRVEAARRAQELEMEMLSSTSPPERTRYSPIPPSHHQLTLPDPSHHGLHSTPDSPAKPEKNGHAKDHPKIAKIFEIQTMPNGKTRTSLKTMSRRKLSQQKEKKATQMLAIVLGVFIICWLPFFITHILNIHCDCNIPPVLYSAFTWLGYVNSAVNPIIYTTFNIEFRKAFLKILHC
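Agonist mode: compounds alone added to overnight-plated D2 PathHunter cells for 90 min at 37 C, with 57 uM final dopamine (EC100) defining full response. Beta-arrestin recruitment detected by chemiluminescent reagent, read after 1 h at ambient temperature.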
D2 PAM-1 – HTS Assay for Positive Allosteric Modulators of the Human D2 Dopamine Receptor: Primary Screen for Potentiators. D(2) dopamine receptor (Homo sapiens), P14416. potentiation, % at 10 µM. HEK293 T-REx D2, calcium flux, EC20 dopamine potentiation. AID 485347, 2010. 0.34% of 340,000 active;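 active = potentiation over 3 SD above the plate norm, cut at about 30% in these data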
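Potentiation of an EC20 dopamine calcium response is measured in a force-coupled, tetracycline-inducible Hek293 Trex D2 line. Compound-only kinetic reads over 180 s flag agonists before dopamine addition.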
D2 ag-2 – HTS Assay for Allosteric Agonists of the Human D2 Dopamine Receptor: Primary Screen for Agonists; HEK293 T-REx D2 cells, calcium flux agonist mode; activation, % at 2 µM; 0.53% of 340,000 active;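 active = activation over 3 SD above normal in the single-dose calcium agonist read, cut at about 30% in these data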
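Tetracycline-induced HEK293 T-REx cells with force-coupled D2 receptor, plated overnight at 30 C, loaded with no-wash calcium dye. After a 10 s baseline, compound was pin-added and calcium flux read kinetically for 180 s; calcium rises flagged agonists.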
D2 antag – HTS Assay for Allosteric Antagonists of the Human D2 Dopamine Receptor: Primary Screen for Antagonists; D(2) dopamine receptor (Homo sapiens), P14416; HEK293 TREx D2 cells, calcium flux, dopamine EC80; inhibition, % at 10 µM; 2% of 340,000 active; AID 485344, 2010; in the data active = inhibition above about 30%; inactive = below that, where a call was filed
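Calcium mobilization kinetics were recorded at 1 s intervals in tetracycline-induced HEK293 T-REx D2 cells, first for 180 s after compound addition and then 180 s after EC80 dopamine.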
D2 PAM-2 – Beta-Arrestin HTS for Positive Allosteric Modulators of the Human D2 Dopamine Receptor: Potentiators | D(2) dopamine receptor (Homo sapiens), P14416 | DiscoveRx D2 beta-arrestin cells, luminescence, 90 min; 100% = 57 uM dopamine signal | potentiation, % (concentration not given with the values) | 0.23% of 360,000 active | AID 624464, 2012; in the data active = potentiation above about 50%
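PathHunter D2 cells, attached overnight at 37 deg C, received compound in DMSO plus dopamine at EC20 (50 nM final) for 90 min at 37 deg C. Beta-arrestin recruitment was read as luminescence after 1 h with detection reagent at ambient temperature.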
A number is an active result; – = inactive; ? = inconclusive; · = not tested or not shown; ! = a repeat was not active. Hits are enriched below; roughly 2.4% of the tested compounds scored in any of these assays.

SMILES	D2 ag-1	D2 PAM-1	D2 ag-2	D2 antag	D2 PAM-2
OC(COCc1ccccc1)CN1CCc2ccccc2C1 (configuration not stated)	–	–	–	47	–
O=C(C1CCC(=O)N(C2CC2)C1)N(CCO)Cc1ccccc1 (configuration not stated)	–	–	–	–	–
N#Cc1ccccc1COC(=O)CCN=C1NS(=O)(=O)c2ccccc21	–	·	·	·	–
CC(NC(=O)CCCCCNC(=O)N1CCn2c1nc1ccccc12)c1ccccc1 (configuration not stated)	–	–	–	–	–
COCCCNC(=O)c1c(NC(=O)Cc2coc3cc(C)ccc23)sc2c1CCCC2	·	–	–	·	·
COc1ccc(C2=NN(CC(=O)NCCCN(C)c3ccccc3)C(=O)CC2)cc1	·	–	–	·	·
COc1cccc(NC(=O)CN2C(=O)C3(SCC(=O)N3c3cc(C)cc(C)c3)c3ccccc32)c1 (configuration not stated)	·	–	–	·	·
COc1ccc(S(=O)(=O)NCc2cccnc2)cc1Br	–	–	–	–	59.9
CN(C(=O)CN1C(=O)C2C3CC(C(Br)C3Br)C2C1=O)C1CCCCC1 (configuration not stated)	–	–	–	31	–
Cc1ccc(NC(=O)C2C3C=CC4(O3)C2C(=O)N(CCN2CCOCC2)C4C(=O)NC2CCCCC2)cc1C (configuration not stated)	–	–	–	–	–
CCc1nc2ccccc2c(C(=O)OCC(=O)NC(=O)c2cccn2C)c1C	–	–	–	–	–
CC(CCc1ccccc1)NC(=O)Cc1cccs1 (configuration not stated)	–	–	–	–	–
O=C(Nc1ccc(S(=O)(=O)NC2=NCCCCC2)cc1)c1ccc([N+](=O)[O-])s1	–	–	–	–	68.0
COc1ccc(-c2nc(CN3CCN(c4ccccc4OC)CC3)c(C)o2)cc1	–	–	–	99	–
COc1ccccc1N1CCN(CCCC(=O)c2ccc(F)cc2)CC1	–	–	–	69.6	–
CCOc1ccc(Nc2nc(-c3cccc(Cl)c3)c3c(n2)-c2ccccc2OC3)cc1	·	–	–	·	·
CCOC(=O)c1ccc2c(c1)N(CC(=O)N1CCCC1)C(=O)C(C)(C)O2	–	45	–	–	–
CC1CCCCN1C(=O)c1ccccc1NC(=O)c1ccco1 (configuration not stated)	–	31.3	–	–	–
CCOC(=O)c1c(NC(=O)COC(=O)c2nc(Cl)ccc2Cl)sc(C(=O)N(C)C)c1C	–	–	–	–	–
FC(F)C(F)(F)Oc1cccc(Nc2nccn3c(-c4cccc5ccccc45)cnc23)c1	–	·	·	·	–
COc1ccccc1CNC(=O)c1cnc2c(-c3ccccc3)c(C)nn2c1C	·	–	–	·	·
COc1ccc(C2CNC(=O)C2)cc1OC1CCCC1 (configuration not stated)	–	–	70.3!	71.2!	–
NS(=O)(=O)c1ccc(-c2ccc(/C=N/NC(=O)c3ccc([N+](=O)[O-])cc3)o2)cc1	–	–	–	–	–
O=C1N[C@@H](Cc2cnc[nH]2)C(=O)N2CCC[C@@H]12	–	–	–	45	–
COc1ccc2oc(C)c(C(=O)c3ccc([N+](=O)[O-])cc3)c2c1	?	–	–	–	83.6
O=c1cc(CN2CCN(c3ccccc3)CC2)nc2scc(-c3ccccc3)n12	?	–	–	–	–
Cc1ccc(C)c(N2CCN(CCCNC(=O)CCn3c(=O)c4cccn4c4cccnc43)CC2)c1	–	–	–	–	–
O=C(O)/C(=C/c1ccco1)NC(=O)c1ccccc1	–	–	–	33.7	–
O=c1nc2ccccc2c2n1CC(CN1CCN(c3ccc(F)cc3)CC1)N2 (configuration not stated)	–	–	–	–	–
